Results filed as inconclusive are left out. Calls of active or inactive are those of the source. Rule for the calls, unless noted: active = hit-call score of the fitted dose curve at least 0.9, where 1 is the maximum; inactive = score below 0.9.
Key:
[1] = ATG_NFI_CIS: Attagene CIS-FACTORIAL HepG2 Assay for human Nuclear Factor I (NFI) (AID 2282989); details: HepG2 cis-regulatory reporter, NFI response element transcription; actives raise or lower the signal
Summary of the method: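 HepG2 cells transiently transfected with cis-element-driven multiplexed reporter transcription units, dosed for 24 h. Reporter mRNA quantified by RT-PCR, fluorescent labelling, HpaI digestion and capillary electrophoresis; bidirectional fit versus DMSO baseline.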

[2] = molecular target: Myc proto-oncogene protein (Homo sapiens) (UniProt P01106); experiment: ATG_Myc_CIS: Attagene CIS-FACTORIAL HepG2 Assay for human Myelocytomatosis (Myc) Proto-Oncogene Transcription Factor (AID 2282990); details: HepG2, Attagene cis-reporter transcription factor activity; actives raise or lower the signal
Summary of the method: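 Multiplexed cis-reporter transcription in HepG2 cells after 24 h chemical treatment. Reporter mRNA measured by RT-PCR and capillary electrophoresis fluorescence; activity fitted bidirectionally against DMSO control.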

[3] = ATG_NRF2_ARE_CIS: Attagene CIS-FACTORIAL HepG2 Assay for human Nuclear Factor Erythroid 2 Related Factor 2 (NFR2) response to Antioxidant Response Elements (ARE) (AID 2282992); details: HepG2 Attagene ARE/NRF2 reporter, transcription factor activity; actives raise or lower the signal
Summary of the method: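 Endogenous transcription factor activity read out as reporter transcript levels (RT-PCR plus capillary electrophoresis, fluorescence) in transiently transfected HepG2 cells. Measured at 24 h after dosing; gain or loss of signal fitted versus DMSO.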

[4] = ATG_Oct_MLP_CIS: Attagene CIS-FACTORIAL HepG2 Assay for human Octamer-Binding Transcription Factor (Oct) (AID 2282993); details: HepG2 Attagene cis-factorial Oct reporter, mRNA; actives raise or lower the signal
Summary of the method: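 HepG2 cells transiently transfected with cis-promoter-driven multiplexed reporter transcription units, dosed for 24 h. Reporter mRNA quantified by RT-PCR, fluorescent labelling, HpaI digestion and capillary electrophoresis; bidirectional fits versus DMSO baseline.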

[5] = molecular target: Cellular tumor antigen p53 (Homo sapiens) (UniProt P04637); experiment: ATG_p53_CIS: Attagene CIS-FACTORIAL HepG2 Assay for human p53 Transcription Factor (AID 2282994); details: HepG2 p53 cis-element reporter, Attagene mRNA; actives raise or lower the signal
Summary of the method: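 Endogenous p53 activity read in transiently transfected HepG2 from a cis-element-driven reporter transcript after 24 h exposure. RNA reverse-transcribed, PCR-amplified, fluorescently labelled and sized by capillary electrophoresis; gain or loss fitted against DMSO baseline.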

[6] = BSK_3C_TissueFactor: BioMAP Diversity Plus: 3C Assay for Tissue Factor Biomarker Activity (AID 2282997); details: BioMAP 3C HUVEC, tissue factor biomarker readout; actives raise or lower the signal
Summary of the method: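 Tissue factor on primary human umbilical vein endothelium was read by ELISA 24 h after dosing, gain or loss relative to DMSO. Cytotoxicity ran alongside via SRB (0.1%, TCA-fixed, 560 nm).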

[7] = BSK_3C_uPAR: BioMAP Diversity Plus: 3C Assay for Urokinase-type plasminogen activator receptor (uPAR) Biomarker Activity (AID 2282998); details: BioMAP 3C HUVEC, uPAR biomarker ELISA; actives raise or lower the signal
Summary of the method: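 Human umbilical vein endothelial primary cells were exposed to test chemical for 24 h. Cell-surface uPAR was then quantified by ELISA, and responses were fitted bidirectionally against DMSO as negative control and baseline.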

[8] = BSK_3C_VCAM1: BioMAP Diversity Plus: 3C Assay for Vascular cell adhesion molecule 1 (VCAM1) Biomarker Activity (AID 2282999); details: BioMAP 3C HUVEC, VCAM1 ELISA, cytokine-stimulated; actives raise or lower the signal
Summary of the method: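 Vascular primary endothelium (human umbilical vein) was exposed to chemicals and assayed 24 h later. VCAM-1 levels came from ELISA, with DMSO serving as baseline for bidirectional fitting.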

[9] = BSK_4H_Eotaxin3: BioMAP Diversity Plus: 4H Assay for Eotaxin 3 Biomarker Activity (AID 2283000); details: primary human endothelial cells (HUVEC); actives raise or lower the signal;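 note: CCL26 protein level quantified by ELISA in parallel with SRB cytotoxicity check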
Summary of the method: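 Human umbilical vein endothelial cells (BSK_4H system) dosed with test chemical; Eotaxin-3 (CCL26) measured by ELISA 24 h after dosing. Bidirectional curve fitting relative to DMSO negative control as baseline.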

[10] = read-out: Intercellular Adhesion Molecule 1 (ICAM1), ICAM1 (gene 3383); experiment: BSK_3C_ICAM1: BioMAP Diversity Plus: 3C Assay for Intercellular Adhesion Molecule 1 (ICAM1) Biomarker Activity (AID 2283003); details: primary human endothelial cells (HUVEC); actives raise or lower the signal
Summary of the method: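 Using DMSO as baseline, bidirectional curve fitting was applied to ICAM-1 ELISA signals from HUVEC in the 3C system, measured 24 h after compound addition.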

[11] = BSK_3C_Proliferation: Cell Proliferation Assessment in the BioMAP Diversity Plus: 3C Assay (AID 2283006); details: primary human endothelial cells (HUVEC)
Summary of the method: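 Measured here: sulforhodamine B (0.1%) staining of TCA-fixed sub-confluent umbilical vein endothelial cultures 48 h post-dosing, absorbance 560 nm. DMSO served as negative control and baseline; both signal gain and loss were modelled.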

[12] = molecular target: Peroxisome proliferator-activated receptor gamma (Homo sapiens) (UniProt P37231); experiment: ATG_PPARg_TRANS: Attagene TRANS-FACTORIAL HepG2 Assay for human Peroxisome Proliferator-activated Receptor-gamma (PPARg) (AID 2283007; active = hit-call score of the fitted dose curve at least 0.9, where 1 is the maximum)
Summary of the method: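 Liver-derived HepG2 cells expressing an exogenous NR-Gal4 chimera alongside GAL4-UAS reporter genes; 24 h exposure. Fluorescence of reporter RT-PCR products, separated by capillary electrophoresis, gives mRNA induction relative to DMSO.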

[13] = molecular target: Nuclear receptor subfamily 1 group I member 2 (Homo sapiens) (UniProt O75469); experiment: ATG_PXR_TRANS: Attagene TRANS-FACTORIAL HepG2 Assay for human Pregnane X Receptor (PXR) (AID 2283008; active = hit-call score of the fitted dose curve at least 0.9, where 1 is the maximum)
Summary of the method: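 Transactivation by exogenous PXR–GAL4 fusion measured as reporter transcript induction after 24 h compound treatment of transfected human HepG2 cells. Read-out via RT-PCR and capillary electrophoresis of labelled fragments, fitted upward relative to DMSO.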

[14] = molecular target: human Peroxisome Proliferator-activated Receptor alpha (PPARa), PPARA (gene 5465) (UniProt Q07869); experiment: ATG_PPARa_TRANS: Attagene TRANS-FACTORIAL HepG2 Assay for human Peroxisome Proliferator-activated Receptor alpha (PPARa) (AID 2283001; active = hit-call score of the fitted dose curve at least 0.9, where 1 is the maximum)
Summary of the method: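 Exposure: 24 h, transiently transfected HepG2 cells. Endpoint: GAL4-UAS reporter mRNA, RT-PCR with capillary electrophoresis fluorescence. Baseline: DMSO; increases fitted.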

[15] = molecular target: human Peroxisome Proliferator-activated Receptor delta (PPARd), PPARD (gene 5467) (UniProt Q03181); experiment: ATG_PPARd_TRANS: Attagene TRANS-FACTORIAL HepG2 Assay for human Peroxisome Proliferator-activated Receptor delta (PPARd) (AID 2283002; active = hit-call score of the fitted dose curve at least 0.9, where 1 is the maximum)
Summary of the method: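 Multiplexed trans-activation format: HepG2 liver cells expressing exogenous NR-Gal4 chimeras and GAL4-UAS reporters were exposed for 24 h. Reporter mRNA was detected by RT-PCR with capillary electrophoresis fluorescence; activity fitted as gain of signal relative to DMSO.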

[16] = molecular target: human Retinoic Acid Receptor beta (RARb), RARB (gene 5915) (UniProt P10826); experiment: ATG_RARb_TRANS: Attagene TRANS-FACTORIAL HepG2 Assay for human Retinoic Acid Receptor beta (AID 2283004; active = hit-call score of the fitted dose curve at least 0.9, where 1 is the maximum)
Summary of the method: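 Induction of reporter mRNA from a chimeric RARb-Gal4 construct was measured by RT-PCR, FAM labelling, HpaI digestion and capillary electrophoresis. Measurements followed 24 h compound treatment of transiently transfected human HepG2 liver cells, with DMSO as baseline.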

Measured: AC50

Sequence of Nuclear receptor subfamily 1 group I member 2 (Homo sapiens) (O75469 whole entry, looked up, the tested form may be a part): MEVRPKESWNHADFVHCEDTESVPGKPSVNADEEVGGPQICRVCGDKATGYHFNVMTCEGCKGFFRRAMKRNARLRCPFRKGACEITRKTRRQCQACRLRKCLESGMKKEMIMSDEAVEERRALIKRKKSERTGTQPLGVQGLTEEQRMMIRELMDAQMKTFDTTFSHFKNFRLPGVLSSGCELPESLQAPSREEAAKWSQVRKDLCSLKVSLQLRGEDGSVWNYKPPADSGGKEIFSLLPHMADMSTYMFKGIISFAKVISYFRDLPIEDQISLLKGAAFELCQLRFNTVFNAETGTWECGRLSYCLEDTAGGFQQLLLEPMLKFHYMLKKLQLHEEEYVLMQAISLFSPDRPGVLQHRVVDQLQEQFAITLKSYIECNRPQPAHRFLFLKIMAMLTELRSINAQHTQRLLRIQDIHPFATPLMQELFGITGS
Sequence of Cellular tumor antigen p53 (Homo sapiens) (P04637 whole entry, looked up): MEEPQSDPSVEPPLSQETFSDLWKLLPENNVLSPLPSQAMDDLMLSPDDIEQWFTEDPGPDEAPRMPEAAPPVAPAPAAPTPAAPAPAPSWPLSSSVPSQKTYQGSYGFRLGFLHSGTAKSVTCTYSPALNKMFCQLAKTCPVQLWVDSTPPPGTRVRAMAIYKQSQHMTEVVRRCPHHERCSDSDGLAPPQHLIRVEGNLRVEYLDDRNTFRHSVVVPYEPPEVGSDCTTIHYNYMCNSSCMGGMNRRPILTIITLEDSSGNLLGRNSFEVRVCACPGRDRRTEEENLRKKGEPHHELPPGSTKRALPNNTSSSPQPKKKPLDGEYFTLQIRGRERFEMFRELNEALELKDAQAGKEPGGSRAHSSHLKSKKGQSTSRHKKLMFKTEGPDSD
Sequence of Myc proto-oncogene protein (Homo sapiens) (P01106 whole entry, looked up): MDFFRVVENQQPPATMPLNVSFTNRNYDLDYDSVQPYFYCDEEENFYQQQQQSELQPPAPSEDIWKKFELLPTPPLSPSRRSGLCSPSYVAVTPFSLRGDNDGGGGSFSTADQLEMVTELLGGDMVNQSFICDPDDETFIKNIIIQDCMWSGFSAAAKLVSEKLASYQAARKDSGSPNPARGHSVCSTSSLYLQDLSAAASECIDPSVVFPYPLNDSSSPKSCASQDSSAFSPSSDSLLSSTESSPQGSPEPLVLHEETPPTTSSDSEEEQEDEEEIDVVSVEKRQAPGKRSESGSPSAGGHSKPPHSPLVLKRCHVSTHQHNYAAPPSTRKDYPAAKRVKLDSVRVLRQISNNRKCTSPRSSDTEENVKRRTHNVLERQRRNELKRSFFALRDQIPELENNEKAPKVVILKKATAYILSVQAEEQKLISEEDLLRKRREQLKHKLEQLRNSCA
Sequence of Peroxisome proliferator-activated receptor gamma (Homo sapiens) (P37231 whole entry, looked up, the tested form may be a part): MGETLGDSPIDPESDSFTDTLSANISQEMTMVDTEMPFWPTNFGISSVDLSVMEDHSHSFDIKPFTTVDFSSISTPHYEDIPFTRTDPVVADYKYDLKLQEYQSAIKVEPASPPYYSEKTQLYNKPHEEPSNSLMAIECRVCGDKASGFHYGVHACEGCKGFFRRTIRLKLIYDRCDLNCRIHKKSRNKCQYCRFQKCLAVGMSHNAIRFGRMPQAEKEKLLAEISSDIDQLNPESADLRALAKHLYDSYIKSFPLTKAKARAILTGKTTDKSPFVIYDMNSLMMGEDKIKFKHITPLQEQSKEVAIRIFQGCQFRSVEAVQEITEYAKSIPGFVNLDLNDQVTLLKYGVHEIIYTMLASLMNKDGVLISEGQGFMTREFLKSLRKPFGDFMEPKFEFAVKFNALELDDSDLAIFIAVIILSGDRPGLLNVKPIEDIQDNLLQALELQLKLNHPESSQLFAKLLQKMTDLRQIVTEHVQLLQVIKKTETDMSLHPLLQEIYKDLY
Sequence of human Peroxisome Proliferator-activated Receptor delta (PPARd), PPARD (gene 5467) (Q03181 whole entry, looked up, the tested form may be a part): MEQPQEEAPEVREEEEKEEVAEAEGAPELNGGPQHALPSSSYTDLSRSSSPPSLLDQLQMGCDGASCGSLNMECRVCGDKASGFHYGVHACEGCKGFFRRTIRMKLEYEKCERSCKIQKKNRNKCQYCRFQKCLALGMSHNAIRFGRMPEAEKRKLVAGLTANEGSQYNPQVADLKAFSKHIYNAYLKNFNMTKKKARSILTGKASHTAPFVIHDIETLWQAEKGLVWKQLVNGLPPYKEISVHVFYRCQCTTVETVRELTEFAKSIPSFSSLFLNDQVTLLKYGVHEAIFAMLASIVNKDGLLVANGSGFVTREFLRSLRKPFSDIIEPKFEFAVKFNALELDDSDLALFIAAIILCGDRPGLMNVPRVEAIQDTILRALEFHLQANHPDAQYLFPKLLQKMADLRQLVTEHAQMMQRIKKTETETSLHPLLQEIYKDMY
Sequence of human Peroxisome Proliferator-activated Receptor alpha (PPARa), PPARA (gene 5465) (Q07869 whole entry, looked up, the tested form may be a part): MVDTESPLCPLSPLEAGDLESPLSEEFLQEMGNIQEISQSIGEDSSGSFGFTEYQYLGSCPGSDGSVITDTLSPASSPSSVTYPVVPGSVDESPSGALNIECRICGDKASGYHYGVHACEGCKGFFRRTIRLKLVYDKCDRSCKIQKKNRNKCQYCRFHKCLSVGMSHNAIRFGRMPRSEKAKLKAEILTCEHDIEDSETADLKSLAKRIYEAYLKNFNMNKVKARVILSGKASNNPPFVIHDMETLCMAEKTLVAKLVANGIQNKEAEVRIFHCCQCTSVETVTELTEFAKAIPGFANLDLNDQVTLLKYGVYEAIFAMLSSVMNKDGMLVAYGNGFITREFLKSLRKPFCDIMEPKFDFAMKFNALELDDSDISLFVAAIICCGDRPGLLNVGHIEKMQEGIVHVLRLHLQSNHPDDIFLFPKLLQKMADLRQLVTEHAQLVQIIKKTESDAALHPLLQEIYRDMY
Sequence of human Retinoic Acid Receptor beta (RARb), RARB (gene 5915) (P10826 whole entry, looked up, the tested form may be a part): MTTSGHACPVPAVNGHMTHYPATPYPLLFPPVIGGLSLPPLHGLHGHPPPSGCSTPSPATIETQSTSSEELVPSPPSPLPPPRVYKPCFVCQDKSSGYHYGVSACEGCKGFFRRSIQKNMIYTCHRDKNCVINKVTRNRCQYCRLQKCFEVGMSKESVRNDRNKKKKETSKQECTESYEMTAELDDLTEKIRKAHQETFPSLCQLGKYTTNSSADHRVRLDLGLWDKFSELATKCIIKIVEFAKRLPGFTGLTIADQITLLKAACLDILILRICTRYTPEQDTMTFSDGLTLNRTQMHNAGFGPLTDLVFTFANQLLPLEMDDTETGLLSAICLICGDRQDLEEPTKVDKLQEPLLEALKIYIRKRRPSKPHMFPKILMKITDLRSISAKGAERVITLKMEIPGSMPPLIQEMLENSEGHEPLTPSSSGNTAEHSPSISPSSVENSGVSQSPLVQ

O=C(Nc1ccc2c(O)c(N=Nc3ccc(N=Nc4ccc(S(=O)(=O)O)cc4)cc3)c(S(=O)(=O)O)cc2c1)c1ccccc1
not listed: [14] | [15] | [16]
inactive: all other assays above

CCCCCCCCCCCCCCCC(=O)OC/C=C(C)/C=C/C=C(C)/C=C/C1=C(C)CCCC1(C)C
active: [3] 23.9 µM | [8] 20 µM | [12] 37.9 µM | [13] 2.82 µM
not listed: [11] | [16]
inactive: all other assays above

COC(C)(C)CCO
inactive: [1] | [2] | [3] | [4] | [5] | [14] | [15] | [16] | [13]

Source: PubChem BioAssay (EPA / NIEHS)
